{"source": "paper PMC12820563", "about": "“FoxP3 forms a head-to-head dimer in vivo and stabilizes its multimerization on adjacent microsatellites”", "note": "Whole data set: some 16,000 sequences, median “rpm ratio (pull-down/input)” near 0.94, cut for the highest 2% near 1.7. Shown is part of a subset that was picked to be rich in the highest values."}
{"target": "T1, MBP-FoxP1dN (Mus musculus, UniProt P58462 326-579)", "T1 sequence": "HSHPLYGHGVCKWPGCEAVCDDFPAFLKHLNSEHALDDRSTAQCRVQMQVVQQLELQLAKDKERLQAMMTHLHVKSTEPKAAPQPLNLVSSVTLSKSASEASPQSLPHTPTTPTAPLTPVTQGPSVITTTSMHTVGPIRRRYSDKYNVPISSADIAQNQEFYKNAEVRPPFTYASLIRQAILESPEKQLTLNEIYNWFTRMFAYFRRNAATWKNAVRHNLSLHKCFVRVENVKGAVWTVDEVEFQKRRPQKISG", "test": "PD-seq (MBP pull-down with sequencing); 20 mM Tris-HCl pH 7.5, 100 mM NaCl, 1.5 mM MgCl2, 0.4 uM protein, 0.1 uM dsDNA library, 30 min, room temperature, amylose pull-down; high values mean tight binding", "settings": "protein: recombinant; tags: His6-MBP; chain copies: 2; dsDNA, one strand shown", "procedure,_shortened": "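Binding is the reads-per-million enrichment of pull-down relative to input, pooled across replicates. For this, 0.4 µM His6-MBP-tagged mouse FoxP3 or FoxP1 fragment lacking the N-terminus, made in E. coli, was incubated with 0.1 µM Klenow-filled double-stranded degenerate DNA library for 30 min at room temperature in Tris pH 7.5 buffer with NaCl and MgCl2. Complexes bound to amylose resin were washed three times before proteinase K released the DNA for PCR barcoding and Illumina sequencing.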"}
{"sequence": "GATGATTGTTCTCCCAGCTGATGAATTCTTTTTTTCGAGTAAACAAATTTTCCTAATCTTTCTGTTCAAGCGCCATCTAC", "binding signal": "1.07 RPM ratio (pull-down/input)"}
{"sequence": "GATGATTGTTCTCCCAGCTGATGAATTATTCCTGTCGAGTAAACAAATTTTCCTAATCTTTCTGTTCAAGCGCCATCTAC", "binding signal": "0.964 RPM ratio (pull-down/input)"}
{"sequence": "GATGATTGTTCTCCCAGCTGATGAATTCTGTGGATCGAGTAAACAAATTTTCCTAATCTTTCTGTTCAAGCGCCATCTAC", "binding signal": "0.956 RPM ratio (pull-down/input)"}
{"sequence": "GATGATTGTTCTCCCAGCTGATGAATTCATATTGTCGAGTAAACAAATTTTCCTAATCTTTCTGTTCAAGCGCCATCTAC", "binding signal": "1.9 RPM ratio (pull-down/input)"}
{"sequence": "GATGATTGTTCTCCCAGCTGATGAATTTTATTAGTCGAGTAAACAAATTTTCCTAATCTTTCTGTTCAAGCGCCATCTAC", "binding signal": "1.28 RPM ratio (pull-down/input)"}
{"sequence": "GATGATTGTTCTCCCAGCTGATGAATTTGTTGGGTCGAGTAAACAAATTTTCCTAATCTTTCTGTTCAAGCGCCATCTAC", "binding signal": "1.56 RPM ratio (pull-down/input)"}
{"sequence": "GATGATTGTTCTCCCAGCTGATGAATTGTCTTCTTCGAGTAAACAAATTTTCCTAATCTTTCTGTTCAAGCGCCATCTAC", "binding signal": "1.05 RPM ratio (pull-down/input)"}
{"sequence": "GATGATTGTTCTCCCAGCTGATGAATTTCCAATGTCGAGTAAACAAATTTTCCTAATCTTTCTGTTCAAGCGCCATCTAC", "binding signal": "0.862 RPM ratio (pull-down/input)"}
{"sequence": "GATGATTGTTCTCCCAGCTGATGAATTCCCGCCCTCGAGTAAACAAATTTTCCTAATCTTTCTGTTCAAGCGCCATCTAC", "binding signal": "0.758 RPM ratio (pull-down/input)"}
{"sequence": "GATGATTGTTCTCCCAGCTGATGAATTATCTTTATCGAGTAAACAAATTTTCCTAATCTTTCTGTTCAAGCGCCATCTAC", "binding signal": "1.09 RPM ratio (pull-down/input)"}
{"sequence": "GATGATTGTTCTCCCAGCTGATGAATTTACTAAATCGAGTAAACAAATTTTCCTAATCTTTCTGTTCAAGCGCCATCTAC", "binding signal": "1.72 RPM ratio (pull-down/input)"}
{"sequence": "GATGATTGTTCTCCCAGCTGATGAATTGTGGGAATCGAGTAAACAAATTTTCCTAATCTTTCTGTTCAAGCGCCATCTAC", "binding signal": "1.08 RPM ratio (pull-down/input)"}
{"sequence": "GATGATTGTTCTCCCAGCTGATGAATTTGCAACATCGAGTAAACAAATTTTCCTAATCTTTCTGTTCAAGCGCCATCTAC", "binding signal": "1.7 RPM ratio (pull-down/input)"}
{"sequence": "GATGATTGTTCTCCCAGCTGATGAATTCAACTAGTCGAGTAAACAAATTTTCCTAATCTTTCTGTTCAAGCGCCATCTAC", "binding signal": "0.877 RPM ratio (pull-down/input)"}
{"sequence": "GATGATTGTTCTCCCAGCTGATGAATTGTGTTTGTCGAGTAAACAAATTTTCCTAATCTTTCTGTTCAAGCGCCATCTAC", "binding signal": "2.8 RPM ratio (pull-down/input)"}
{"sequence": "GATGATTGTTCTCCCAGCTGATGAATTATAAGTATCGAGTAAACAAATTTTCCTAATCTTTCTGTTCAAGCGCCATCTAC", "binding signal": "1.19 RPM ratio (pull-down/input)"}
{"sequence": "GATGATTGTTCTCCCAGCTGATGAATTTCAGTTATCGAGTAAACAAATTTTCCTAATCTTTCTGTTCAAGCGCCATCTAC", "binding signal": "1.02 RPM ratio (pull-down/input)"}
{"sequence": "GATGATTGTTCTCCCAGCTGATGAATTTTACACATCGAGTAAACAAATTTTCCTAATCTTTCTGTTCAAGCGCCATCTAC", "binding signal": "1.11 RPM ratio (pull-down/input)"}
{"sequence": "GATGATTGTTCTCCCAGCTGATGAATTCCGTGTTTCGAGTAAACAAATTTTCCTAATCTTTCTGTTCAAGCGCCATCTAC", "binding signal": "0.891 RPM ratio (pull-down/input)"}
{"sequence": "GATGATTGTTCTCCCAGCTGATGAATTCTTTAAGTCGAGTAAACAAATTTTCCTAATCTTTCTGTTCAAGCGCCATCTAC", "binding signal": "0.837 RPM ratio (pull-down/input)"}
{"sequence": "GATGATTGTTCTCCCAGCTGATGAATTGTTTTTGTCGAGTAAACAAATTTTCCTAATCTTTCTGTTCAAGCGCCATCTAC", "binding signal": "2.31 RPM ratio (pull-down/input)"}
{"sequence": "GATGATTGTTCTCCCAGCTGATGAATTCGCATAATCGAGTAAACAAATTTTCCTAATCTTTCTGTTCAAGCGCCATCTAC", "binding signal": "1.22 RPM ratio (pull-down/input)"}
{"sequence": "GATGATTGTTCTCCCAGCTGATGAATTCCAAGTATCGAGTAAACAAATTTTCCTAATCTTTCTGTTCAAGCGCCATCTAC", "binding signal": "0.949 RPM ratio (pull-down/input)"}
{"sequence": "GATGATTGTTCTCCCAGCTGATGAATTTGCTTTATCGAGTAAACAAATTTTCCTAATCTTTCTGTTCAAGCGCCATCTAC", "binding signal": "1.1 RPM ratio (pull-down/input)"}
{"sequence": "GATGATTGTTCTCCCAGCTGATGAATTTCATCTATCGAGTAAACAAATTTTCCTAATCTTTCTGTTCAAGCGCCATCTAC", "binding signal": "0.877 RPM ratio (pull-down/input)"}
{"sequence": "GATGATTGTTCTCCCAGCTGATGAATTGGTCTGGTCGAGTAAACAAATTTTCCTAATCTTTCTGTTCAAGCGCCATCTAC", "binding signal": "0.807 RPM ratio (pull-down/input)"}
{"sequence": "GATGATTGTTCTCCCAGCTGATGAATTACGGGGTTCGAGTAAACAAATTTTCCTAATCTTTCTGTTCAAGCGCCATCTAC", "binding signal": "0.931 RPM ratio (pull-down/input)"}
{"sequence": "GATGATTGTTCTCCCAGCTGATGAATTTGAACTTTCGAGTAAACAAATTTTCCTAATCTTTCTGTTCAAGCGCCATCTAC", "binding signal": "0.845 RPM ratio (pull-down/input)"}
{"sequence": "GATGATTGTTCTCCCAGCTGATGAATTTCAACATTCGAGTAAACAAATTTTCCTAATCTTTCTGTTCAAGCGCCATCTAC", "binding signal": "0.964 RPM ratio (pull-down/input)"}
{"sequence": "GATGATTGTTCTCCCAGCTGATGAATTCCTTTTATCGAGTAAACAAATTTTCCTAATCTTTCTGTTCAAGCGCCATCTAC", "binding signal": "0.896 RPM ratio (pull-down/input)"}
{"sequence": "GATGATTGTTCTCCCAGCTGATGAATTTGCAGCATCGAGTAAACAAATTTTCCTAATCTTTCTGTTCAAGCGCCATCTAC", "binding signal": "1.09 RPM ratio (pull-down/input)"}
{"sequence": "GATGATTGTTCTCCCAGCTGATGAATTCGCGTATTCGAGTAAACAAATTTTCCTAATCTTTCTGTTCAAGCGCCATCTAC", "binding signal": "0.979 RPM ratio (pull-down/input)"}
{"sequence": "GATGATTGTTCTCCCAGCTGATGAATTATTGTGATCGAGTAAACAAATTTTCCTAATCTTTCTGTTCAAGCGCCATCTAC", "binding signal": "1.76 RPM ratio (pull-down/input)"}
{"sequence": "GATGATTGTTCTCCCAGCTGATGAATTTTCATCCTCGAGTAAACAAATTTTCCTAATCTTTCTGTTCAAGCGCCATCTAC", "binding signal": "0.875 RPM ratio (pull-down/input)"}
{"sequence": "GATGATTGTTCTCCCAGCTGATGAATTGGTATTGTCGAGTAAACAAATTTTCCTAATCTTTCTGTTCAAGCGCCATCTAC", "binding signal": "2.44 RPM ratio (pull-down/input)"}
{"sequence": "GATGATTGTTCTCCCAGCTGATGAATTTGTACTCTCGAGTAAACAAATTTTCCTAATCTTTCTGTTCAAGCGCCATCTAC", "binding signal": "1.15 RPM ratio (pull-down/input)"}
{"sequence": "GATGATTGTTCTCCCAGCTGATGAATTCCGACCATCGAGTAAACAAATTTTCCTAATCTTTCTGTTCAAGCGCCATCTAC", "binding signal": "0.869 RPM ratio (pull-down/input)"}
{"sequence": "GATGATTGTTCTCCCAGCTGATGAATTATTTCAATCGAGTAAACAAATTTTCCTAATCTTTCTGTTCAAGCGCCATCTAC", "binding signal": "1.11 RPM ratio (pull-down/input)"}
{"sequence": "GATGATTGTTCTCCCAGCTGATGAATTGTAAAAGTCGAGTAAACAAATTTTCCTAATCTTTCTGTTCAAGCGCCATCTAC", "binding signal": "0.943 RPM ratio (pull-down/input)"}
{"sequence": "GATGATTGTTCTCCCAGCTGATGAATTTGCTCCCTCGAGTAAACAAATTTTCCTAATCTTTCTGTTCAAGCGCCATCTAC", "binding signal": "0.995 RPM ratio (pull-down/input)"}
{"sequence": "GATGATTGTTCTCCCAGCTGATGAATTGCCCCCATCGAGTAAACAAATTTTCCTAATCTTTCTGTTCAAGCGCCATCTAC", "binding signal": "0.972 RPM ratio (pull-down/input)"}
{"sequence": "GATGATTGTTCTCCCAGCTGATGAATTCTACCCCTCGAGTAAACAAATTTTCCTAATCTTTCTGTTCAAGCGCCATCTAC", "binding signal": "0.797 RPM ratio (pull-down/input)"}
{"sequence": "GATGATTGTTCTCCCAGCTGATGAATTGTTGTTGTCGAGTAAACAAATTTTCCTAATCTTTCTGTTCAAGCGCCATCTAC", "binding signal": "3.2 RPM ratio (pull-down/input)"}
{"sequence": "GATGATTGTTCTCCCAGCTGATGAATTGTGTTTATCGAGTAAACAAATTTTCCTAATCTTTCTGTTCAAGCGCCATCTAC", "binding signal": "2.92 RPM ratio (pull-down/input)"}
{"sequence": "GATGATTGTTCTCCCAGCTGATGAATTTGCATCTTCGAGTAAACAAATTTTCCTAATCTTTCTGTTCAAGCGCCATCTAC", "binding signal": "1.89 RPM ratio (pull-down/input)"}
{"sequence": "GATGATTGTTCTCCCAGCTGATGAATTTTATTTTTCGAGTAAACAAATTTTCCTAATCTTTCTGTTCAAGCGCCATCTAC", "binding signal": "1.96 RPM ratio (pull-down/input)"}
